# RORg inh = qHTS for inhibitors of ROR gamma transcriptional activity; Potency, µM (top dose mostly 53.6 µM), for inactives: at the highest dose activity change, negative = inhibition, usual class: inhibitors; Drosophila S2 Gal4-RORgamma UAS-luciferase reporter, 20 h; actives 5.4% (n = 310,000); further: potency means the concentration at half of the fitted maximal effect; on the % scale 0 is the no-effect control and ±100 the full control effect; nearly all actives have a fitted effect of over 60% in size
# Target sequence (P51450 whole entry, looked up, the tested form may be a part): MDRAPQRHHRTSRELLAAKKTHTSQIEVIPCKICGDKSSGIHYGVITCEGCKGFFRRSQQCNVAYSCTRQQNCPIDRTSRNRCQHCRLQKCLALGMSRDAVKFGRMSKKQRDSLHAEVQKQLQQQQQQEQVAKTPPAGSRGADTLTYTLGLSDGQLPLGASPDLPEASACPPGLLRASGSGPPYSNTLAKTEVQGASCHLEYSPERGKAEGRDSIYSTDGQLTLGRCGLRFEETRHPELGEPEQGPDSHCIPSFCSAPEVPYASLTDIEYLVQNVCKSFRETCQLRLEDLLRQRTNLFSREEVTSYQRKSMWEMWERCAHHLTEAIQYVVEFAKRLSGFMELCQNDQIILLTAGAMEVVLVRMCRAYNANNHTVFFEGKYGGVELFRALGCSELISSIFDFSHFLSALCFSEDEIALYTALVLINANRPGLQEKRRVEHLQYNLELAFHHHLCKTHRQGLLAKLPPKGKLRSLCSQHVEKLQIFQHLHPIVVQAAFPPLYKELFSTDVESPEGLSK
#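 Stably transfected Drosophila Schneider cells are the test system, with ROR gamma fused to Gal4 and luciferase under UAS control; luminescence is read after 20 hr of 700 uM copper sulfate induction at ambient temperature.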
# SW480 rerep = A quantitative high throughput screen for small molecules that induce DNA re-replication in SW480 colon adenocarcinoma cells | Potency, µM (top dose mostly 46.1 µM), without a hit: top-dose re-replication activation, most hits filed as activators | actives 1.8% (n = 340,000) | SW480 DNA re-replication, Hoechst DNA content imaging, 48 h | AID 624297, 2012; further: potency means the concentration at half of the fitted maximal effect; % of control where 0% means no effect; nearly all actives have a fitted effect of over 55% in size
#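 SW480 cells exposed to compounds for 48 hr at 37 C, 5% CO2, then Hoechst-stained 40 min. Nuclear DNA content imaged by fluorescence scanning (405 nm excitation, 500-530 nm emission); re-replication scored as increased high-intensity nuclei.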
# Gal4-VP16 FLuc = VP16 counterscreen qHTS for inhibitors of ROR gamma transcriptional activity; Drosophila S2 Gal4-VP16 UAS-luciferase, luminescence, 20 h; Potency, µM (doses to about 53.6 µM), for inactives: at the top dose activity, negative = inhibition, hits mostly inhibitors; actives 3.5% (n = 310,000); AID 2546, 2010;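 further: Gal4-VP16 expression switched on by copper sulfate through the metallothionein promoter; potency means the concentration at half of the fitted maximal effect; on the % scale 0 is the no-effect control and ±100 the full control effect; nearly all actives have a fitted effect of over 50% in size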
# Chronic BCR inh = qHTS Assay to Find Inhibitors of Chronic Active B-Cell Receptor Signaling. actives 0.05% (n = 340,000). ABC-DLBCL IkBa-CBG/CBR reporter, luminescence ratio, 4 h. AID 493014, 2011. Potency, µM (highest dose often 46.1 µM), for inactives: at the highest dose activity change, negative = inhibition, most hits filed as inhibitors; active means well fitted inhibition curve with a large enough effect in the signal ratio, with a control signal flat, not every such curve was filed as active; inconclusive means small, poorly fitted or top-dose-only effect, or effect the other way, or a change in a side signal; the % refers to the signal ratio;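 further: potency means the concentration at half of the fitted maximal effect; plate controls were basal doxycycline-induced cells for no effect and cells given 10 µM MG132 for full effect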
#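 TMD8 ABC-DLBCL cells carrying doxycycline-inducible green luciferase fused to IkappaBalpha plus unfused red luciferase were exposed to compounds (up to 46 uM) for 4 hrs at 37C. Activity came from the overlap-corrected green/red luminescence ratio.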
# MCF10A rereplic = A quantitative high throughput screen for small molecules that induce DNA re-replication in MCF 10a normal breast cells; actives 2.9% (n = 350,000); AID 624296, 2012; MCF 10A DNA re-replication, Hoechst nuclear intensity, 48 h; Potency, µM (series often up to 46.1 µM), for inactives: top-dose activity, positive = re-replication, hits mostly activators; further: potency means the concentration at half of the fitted maximal effect; % of control where 0% means no effect; nearly all actives have a fitted effect of over 50% in size
# Giardia kill = Small Molecules that selectively kill Giardia lamblia: qHTS. Giardia lamblia trophozoite viability. activity change, % at 7.66 µM, hits read low. actives 0.15% (n = 340,000). AID 540267, 2011; in the data active means activity change below about -80%; inconclusive means between about -30% and that limit;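 further: parasites exposed to compound for two days anaerobically before the ATP read; on the % scale 0 is the no-effect control and ±100 the full control effect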
#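 Media and compound were dispensed first, then trophozoites at 100 cells/well; plates sat 48 hrs at 37 deg C without oxygen before ATP luminescence reagent was added and read after 15-30 min at room temperature.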
# The depositor's hits bear a star; ? = inconclusive; . = no result given; [ ] = remark or other dose. Rows were chosen to be rich in hits. Some 8.3% of all compounds tested hit in one or more screens of this group. Unless noted, the call rests on the fitted dose curve; in most records, active means well fitted curve in the direction sought with a large enough effect; inconclusive means small, poorly fitted or top-dose-only effect, or another doubt; inactive means no such curve, though single readings can be large; an effect the other way counts as inactive or inconclusive.
SMILES,RORg inh,SW480 rerep,Gal4-VP16 FLuc,Chronic BCR inh,MCF10A rereplic,Giardia kill
CCOc1ccc(N2C(=O)CC(SCCN)C2=O)cc1 (configuration not stated),?,-4%,?,-1%,-188%[0.0737 µM],-14
O=C(/C=C/c1cccs1)N1CCc2ccccc21,8.9µM*,6%,?,?,?,-16
Cc1ccc(-c2nnc(SCC(=O)CC(=O)Nc3ccccc3)n2-c2ccccc2)cc1,3.5µM*,-1%,?,2%,7%,-6
O=C(NC(=S)N1CCN(c2ccc(F)cc2)CC1)c1cccs1,45µM*,?,0.56µM*,?,-3%,-6
COCCNC(=S)NCc1ccc2[nH]c3c(c2c1)CCCC3,20µM*,0%,-74%,1%,?,-5
CCCc1cc(C(=O)NC2CCCN(Cc3ccccc3F)C2)no1 (configuration not stated),?,?,-5%,-12%,4%,2
CCCCCOc1ccc(CSCCNC(=S)Nc2ccccc2)cc1,3.2µM*,-9%,3.2µM*,?,-5%,-9
O=C1CC(N2CCCCC2)C(=O)N1c1ccccc1 (configuration not stated),10µM*,1%,20µM*,1%,1%,-25
CCC(=O)c1cn(CC(=O)Nc2c(C)cccc2C)c2ccccc12,-3%[1.91 µM],?,4%,-2%,-18%,8
O=[N+]([O-])c1ccc(/C=N/n2c(C3CCCCC3)n[nH]c2=S)cc1,1.4µM*,-2%,?,2%,9%,16
Cc1ccc(NC(=O)CN(C)CC(=O)N(C)Cc2ccccc2)cc1,.,-4%,.,-1%,-2%,-16
CC1(c2ccccc2)CC(C)(C)N2C(=O)/C(=C3\SC(=S)NC3=O)c3cccc1c32 (configuration not stated),-19%,-5%,-6%,-9%,3.3µM*,7
O=C(NNc1nc(-c2ccccc2)cs1)c1ccccc1,5µM*,21%,4µM*,?,?,-1
CCCn1c(C(C)NS(=O)(=O)c2ccccc2)n[nH]c1=S (configuration not stated),10µM*,1%,-6%,-1%,10%,30
COc1ccccc1/C=C/C1(C(=O)NC2CCCC2)CC(=O)N1c1ccc(F)cc1 (configuration not stated),-13%,16µM*,6%,?,?,-5
CCN(CC)C(=S)NC(=O)c1ccc(Cl)cc1Cl,0.79µM*,-3%,1.6µM*,-21%,-2%,-17
O=C(O)c1ccccc1C(=O)NCCc1c(C(=O)O)[nH]c2ccc(Cl)cc12,11%,1%,0%,?,5%,14
C[C@H](CO)N1C[C@H](C)[C@@H](CN(C)Cc2ccc3c(c2)OCO3)Oc2c(NC(=O)Cc3ccccc3)cccc2C1=O,.,7%,.,?,24%,-2
COc1ccc(C(=O)/C=C\c2ccc(NC(=O)c3cccs3)cc2)cc1,7%,18µM*,-5%,-22%,?,-8
C[C@@H](NC(=O)[C@@H]1Cc2ccccc2CN1)C(=O)NCC1CCCO1 (some centres not stated),1%,1%,-5%,2%,4%,27
COCCN(CCOC)S(=O)(=O)c1ccc(C(=O)Nc2nnc(CSC)o2)cc1,5µM*,-5%,13µM*,1%,8%,-5
CCN(CC)c1ccc(NC(=O)Cn2cc3c(n2)CCC(C)C3)c(C)c1 (configuration not stated),-54%,0%,11µM*,0%,2%,-12
COc1ccc(-c2nc3cnc(N4CCOCC4)nc3n(-c3ccc(OC)cc3)c2=O)cc1,4%,.,-2%,.,.,.
Cc1ccc(NC(=O)CSc2nnc(/N=C/N(C)C)s2)cc1,18µM*,-9%,-21%,-1%,2%,-9
COc1cc2ccccc2cc1C(=O)N1CCN(c2nc3c(C)cc(C)cc3s2)CC1,.,.,.,9%,.,.
SMILES,RORg inh,SW480 rerep,Gal4-VP16 FLuc,Chronic BCR inh,MCF10A rereplic,Giardia kill
CCOc1ccccc1Nc1nc(-c2sc(NC(=O)c3ccc([N+](=O)[O-])cc3)nc2C)cs1,6.3µM*,.,?,?,.,.
Cc1c(C(=O)Nc2cccc(Cl)c2)oc2ccc(S(=O)(=O)N3CCC4(CC3)OCCO4)cc12,23%,3.7µM*,-1%,6%,5.8µM*,-23
COc1cc2c(cc1OC)-c1cc(Nc3ccc(F)cc3)nc(=O)n1CC2,12%,-1%,-9%,?,-2%,-8
CC1CCCN(S(=O)(=O)c2ccc(NC(=O)Cn3nnc(-c4ccccc4F)n3)cc2)C1 (configuration not stated),56%,?,2%,8%,?,11
COc1cc(NC(=O)CCCC(=O)OCC(F)(F)C(F)F)nc(OC)n1,-1%,?,-4%,11%,23µM*,0
CN(CC(=O)Nc1ccc(F)cc1)C(=O)C1CCCC1,.,0%,.,1%,-3%,2
O=C(Nc1ccccc1)C1=C[C@@H](c2ccc(C(F)(F)F)cc2)C[C@@H](OCCCCO)O1,.,?,.,.,?,9
CCCCNC(=S)NC(=O)c1ccccc1Br,7.9µM*,5%,11µM*,?,-3%,1
COc1ccccc1NC(=O)COc1ccc(/C=N/NC(=O)CSCc2ccc(Cl)cc2)cc1,0%,18%,-11%,0%,-5%,6
COC(=O)C1=C(C)N(C)C(=S)NC1c1ccc(Cl)cc1 (configuration not stated),7.9µM*,1%,11µM*,6%,?,1
O=C(CCN1CCN(c2ccccc2)CC1)Nc1ccccc1,25%,?,0%,0%,-9%,22
N#Cc1sc(NCc2ccccn2)nc1Cl,-21%,18%,16%,?,9%,9
CCNc1nc(NCC)nc(N/N=C/c2ccc(OC)cc2)n1,11µM*,-5%,-25%,15%,-2%,2
Cc1ccc(S(=O)(=O)N2CCN(CC(=O)N/N=C\c3ccc(Cl)c([N+](=O)[O-])c3)CC2)cc1,90%,.,0%,12%,5%,13
COc1ccccc1NS(=O)(=O)c1ccc2[nH]c(=S)oc2c1,.,8%,.,?,1%,35
